Where “and” joins values, the source holds several entries; their conditions need not be identical. Identical values can stand only once. Among all 16,000 compounds or so, about 5,800 (36%) were called active. Inconclusive results (about 23%) are left out. Calls follow the shape of the dose curve; as a rule, active = well fitted curve in the direction sought with a large enough effect; inconclusive = small, poorly fitted or top-dose-only effect, or effect the other way; inactive = no such curve, though single readings can be large or run the other way. The list shows a part of the results. Where a structure was tested more than once in an assay, its records may differ in their call.
% is scaled to controls: 0 for no effect and ±100 for the full control effect.

Sequence of Cytochrome P450 2C19 (Homo sapiens) (P33261 whole entry, looked up): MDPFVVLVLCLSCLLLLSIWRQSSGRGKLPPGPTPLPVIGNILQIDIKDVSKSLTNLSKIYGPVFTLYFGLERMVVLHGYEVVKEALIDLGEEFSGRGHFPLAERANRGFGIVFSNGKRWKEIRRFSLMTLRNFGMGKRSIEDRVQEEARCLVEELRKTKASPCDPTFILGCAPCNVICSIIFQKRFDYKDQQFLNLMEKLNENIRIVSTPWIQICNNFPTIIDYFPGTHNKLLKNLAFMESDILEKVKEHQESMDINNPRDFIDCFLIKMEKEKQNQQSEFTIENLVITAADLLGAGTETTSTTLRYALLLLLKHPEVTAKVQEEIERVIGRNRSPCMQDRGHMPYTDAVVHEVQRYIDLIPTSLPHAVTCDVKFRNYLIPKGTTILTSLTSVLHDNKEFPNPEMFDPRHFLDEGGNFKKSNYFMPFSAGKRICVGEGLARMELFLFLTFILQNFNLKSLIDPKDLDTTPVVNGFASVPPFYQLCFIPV

This experiment has as its target Cytochrome P450 2C19 (Homo sapiens) (UniProt P33261). The experiment in a line: Cytochrome panel assay with activity outcomes. The settings on record: recombinant CYP, pro-luciferin dealkylation, luminescence, p450-cyp2c19; series mostly up to 57.1 µM; activity, negative = inhibition: at the top concentration.
By AC50 is commonly meant the concentration giving half of the maximal activity seen. In the case of `Cc1ccc(N2C(=O)/C(=C/c3ccc(CN(CCC#N)S(C)(=O)=O)o3)C(=O)NC2=S)cc1C`, the concentration at half-maximal activity (AC50) is 10 µM (active).
As to `O=C1c2cc([N+](=O)[O-])ccc2-c2ccc3c4ccc5c6c(ccc(c7ccc1c2c73)c64)C(=O)c1cc([N+](=O)[O-])ccc1-5`, the activity, negative = inhibition was -4.82% [at 11.4 µM] (inactive).
Consider `CCOP(=O)(OCC)C(NC(C)=O)C(Cl)(Cl)Cl` (stereo not given), for which the “activity, negative = inhibition” value is -27% (inactive).
On to `Cc1cc(OCc2ccc([N+](=O)[O-])cc2)c2c3c(c(=O)oc2c1)CCCC3`, for which the concentration at half-maximal activity (AC50) is 0.708 µM (active).
Consider `Oc1ccc2c3c1O[C@@H]1c4[nH]c5c(c4C[C@@]4(O)[C@@H](C2)N(CC2CC2)CC[C@]314)C[C@]1(O)[C@@H]2Cc3ccc(O)c4c3[C@@]1(CCN2CC1CC1)[C@H]5O4`, for which the “activity, negative = inhibition” value was -16.2% (inactive).
As to `NNC(=O)c1ccc(O)cc1`, the “activity, negative = inhibition” value was 28.3% (inactive).
As for `Cc1c2ccncc2c(C)c2c1[nH]c1ccccc12`, the AC50 was 3.16 µM (active).
On to `C[C@@]12CC(=O)[C@H]3[C@@H](CCC4=CC(=O)CC[C@]43C)[C@H]1CCC2=O`, for which the activity, negative = inhibition is -3.49% [at 25.6 µM] (inactive).
With `C[C@@H]1[C@@H]2Cc3ccc(O)cc3[C@@]1(C)CCN2CC1CC1`, the AC50 entry is “inactive”.
Regarding `COc1cc([C@@H](O)CN)ccc1O`, the “activity, negative = inhibition” value is -35.2% (inactive).
`NS(=O)(=O)c1cc([C@@]2(O)NC(=O)c3ccccc32)ccc1Cl`: the activity, negative = inhibition was 1.58% [at 25.6 µM] (inactive).
With `CCCCC1(CCCC)C(=O)NC(=Nc2cccc(C)c2)NC1=O`, the half-maximal activity concentration (AC50) was 2.24 µM (active).
As to `COc1ccc2[nH]cc(CCN)c2c1`, the “activity, negative = inhibition” value is -24.4% (inactive).
For `C[C@@H]1O[C@@H](O[C@H]2C[C@@H](O)[C@]3(CO)[C@@H]4[C@@H](O)C[C@]5(C)[C@H]([C@@H]6COC(=O)C6)CC[C@@]5(O)[C@H]4CC[C@@]3(O)C2)[C@H](O)[C@H](O)[C@@H]1O`, the “activity, negative = inhibition” value is 10.9% (inactive).
For the compound `N[C@@]1(C(=O)O)CC[C@H](C(=O)O)C1`, the AC50 result was “inactive”.
For the compound `CC[C@H](Oc1ccc(Cl)cc1)C(=O)OC1C[C@H]2CC[C@@H](C1)N2C` (stereo not given in full), the concentration at half-maximal activity (AC50) is 0.0158 µM (active).
Consider `CN1CC[C@@]2(CCCN(C(=O)c3ccncc3)C2)C1`, for which the “activity, negative = inhibition” value was -25.8% (inactive).
As for `CCSCC[C@H](N)C(=O)O`, the “activity, negative = inhibition” value was -18% [at 11.4 µM] (inactive).
On to `c1ccc(CCCCN2CCC(c3ccccc3)CC2)cc1`, for which the AC50 was 15.8 µM (active).
Take `NC(N)=NC(=O)c1nc(Cl)c(N)nc1N`: the activity, negative = inhibition was 23.9% [at 25.6 µM] (inactive).
As to `CC(C)(C)NC[C@@H](O)COc1cccc2[nH]c(C#N)cc12`, the half-maximal activity concentration (AC50) was 15.8 µM (active).
Consider `O=C(Nc1ccccc1)N1CC2(CCN(C(=O)Oc3ccccc3)CC2)C1`, for which the “activity, negative = inhibition” value is -43.7% (inactive).
Consider `COc1cc2c(cc1OC)[C@@]13CCN4CC5=CCO[C@H](CC(=O)O)[C@@H]([C@H]1N2)[C@H]5C[C@H]43`, for which the “activity, negative = inhibition” value was -11.9% [at 11.4 µM] (inactive).
With `NC(N)=Nc1ccc2[nH]c3c(c2c1)C[C@]1(O)[C@@H]2Cc4ccc(O)c5c4[C@]1(CCN2CC1CC1)[C@H]3O5`, the AC50 result was “inactive”.
In the case of `C(=C/c1ccccc1)/CN1CCN(CCOC(c2ccccc2)c2ccccc2)CC1`, the AC50 is 10 µM (active).
On to `O=C1CCCN1CC#CCN1CCCC1`, for which the AC50 result was “inactive and 158 nM (active)”.
In the case of `CC(=O)c1c(O)c(C)c(O)c(Cc2c(O)c3c(c(C(=O)/C=C\c4ccccc4)c2O)OC(C)(C)C=C3)c1O`, the “activity, negative = inhibition” value is 3.98% (inactive).
For the compound `CN1[C@@H](CC(=O)c2ccccc2)CCC[C@@H]1C[C@@H](O)c1ccccc1`, the activity, negative = inhibition is 1.66% [at 25.6 µM] (inactive).
For `Cc1cc(Cc2cc(C)c(N)cc2N)c(N)cc1N`, the activity, negative = inhibition is -42.7% [at 11.4 µM] (inactive).
In the case of `COc1cc(C(=O)OC2C[C@H]3CC[C@@H](C2)N3C)ccc1O` (stereo not given in full), the “activity, negative = inhibition” value was -26.6% [at 25.6 µM] (inactive).
Take `C[N+]1(C)CCN(c2ccccc2)CC1`: the “activity, negative = inhibition” value is 32% (inactive).
Turning to `O=C(O)C(C(=O)O)P(=S)(S)c1ccccc1` (stereo not given), the activity, negative = inhibition was 23.5% [at 11.4 µM] (inactive).
In the case of `Cc1ccc(S(=O)(=O)O[C@H]2CN3CCC2CC3)cc1`, the activity, negative = inhibition is 21.1% [at 11.4 µM] (inactive).
With `C[C@@H]1[C@@H](C)N1C[C@H](O)Cn1ccnc1[N+](=O)[O-]` (stereo not given in full), the activity, negative = inhibition is 3.22% [at 11.4 µM] (inactive).
As for `CC(C)[N+](C)(CCC(C(N)=O)(c1ccccc1)c1ccccc1)C(C)C`, the AC50 entry was “inactive”.
Take `CC[N+](CC)(CC)CCOc1cccc(OCC[N+](CC)(CC)CC)c1OCC[N+](CC)(CC)CC`: the “activity, negative = inhibition” value was -7.51% (inactive).
The same measure, in the same setting: in the case of `N[C@@H]1C=CC=C(C(=O)O)C1` it was 26.3% (inactive); in that of `CC[N+](C)(C)c1cccc(O)c1`, -25.1% [at 25.6 µM] (inactive).
Turning to `CC(Oc1ccc(-c2ccccc2)cc1)C(=O)O` (stereo not given), the half-maximal activity concentration (AC50) is 28.2 µM (active).
On to `CCC(COC(=O)NC)NC(=O)Oc1ccccc1` (stereo not given), for which the “activity, negative = inhibition” value was -27.3% (inactive).
Still for that read-out and setting: for `c1cc(CCN2CCCCC2)ccn1` the value was 9.84% [at 11.4 µM] (inactive).
Consider `O=C(O)c1nn(Cc2ccc(Cl)cc2Cl)c2ccccc12`, for which the “activity, negative = inhibition” value was -10% (inactive).
For `NC[C@@H](Cc1ccccc1)P(=O)(O)O`, the activity, negative = inhibition is -0.815% [at 11.4 µM] (inactive).
In the case of `CNC(C)(C)Cc1ccccc1`, the “activity, negative = inhibition” value is 31.5% [at 25.6 µM] (inactive).
Take `NC(=NCCc1ccc(I)cc1)SCCCc1cnc[nH]1`: the “activity, negative = inhibition” value was -36.4% (inactive).

The record behind these values is PubChem BioAssay AID1851 (National Center for Advancing Translational Sciences (NCATS), 2009).
